Compounds without any hit were thinned out: in the full panel of roughly 83,000, 20% have a hit.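 Each cell line was grown in a 96-well plate and treated with one concentration of compound for 48 hours. Values below 10 were considered active.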 A number with no mark means an inactive call. Activity calls are given as the source filed them.
tested on: A498 renal; test: NCI-60 one-dose screen, 48 h (100 = growth as untreated, 0 = no growth, -100 = all killed); details: 10 µM unless noted
Experimental: Growth inhibition of the A498 human tumor cell line is measured as a screen for anti-cancer activity. Cells are grown in 96 well plates and exposed to the test compound for 48 hours. Compounds are tested at a single concentration, which is 10^-5 M for most compounds. The reported endpoint is percent growth (GI% or GIPRCNT), where numbers from 0 - 100% represent growth inhibition, and numbers from -100% - 0 represent cell death. For example, a value of 40 represents 60% growth inhibition. A value of 0 means no net growth occurred over the course of the experiment. A value of -40 indicates 40% of cells at the beginning of the experiment died by the end of the experiment. A value of -100 means all cells are dead at the end of the experiment.
NCI-60 Human Tumor Cell Lines Screen was performed using the standard one-dose NCI protocol, which is described in more detail at https://dtp.cancer.gov/discovery_development/nci-60/default.htm.
Compounds with GIPRCNT values below 10 were considered active. Activity score was based on GIPRCNT using the following formula: […]
Score is 0 for GIPRCNT values of 100 or above, 50 for GIPRCNT values of 0, and 100 for GIPRCNT values of -100.

CCOC(=O)c1c(C)nc2c(c1N)/C(=C/c1cccs1)C(=O)N2Cc1ccccc1 was tested. Which growth did it give?
The growth was 70.2%.

How did the growth turn out when C=C1C(=O)O[C@H]2[C@H]1CC/C(COC(=O)c1cccnc1)=C\CC[C@@]1(C)O[C@@H]21 was run?
Its growth is 102%.

How did the growth turn out when CN1CCN(S(=O)(=O)O[C@@H]2C(=O)N(c3cc4c5ccccc5ccc4c4ccccc34)[C@H]2c2ccc(F)cn2)CC1 was run?
The growth was 80.4%.

For COc1ccc2c(c1)Oc1nc(N)c(C#N)c(N)c1C2Sc1ccc(O)cc1 (stereo not given), which growth is on record?
The growth was 91.4%.

For C/C(=C\c1cnc(C)s1)[C@@H]1C[C@@H]2O[C@@H]2CCC[C@H](C)[C@H](O)[C@@H](C)C(=O)C(C)(C)[C@@H](O)CC(=O)O1, which growth is on record?
The growth was 4.95% (active).

How did the growth turn out when C=C(C)[C@@H]1CC[C@]2(C(=O)OCCOCCOCC[P+](c3ccccc3)(c3ccccc3)c3ccccc3)CC[C@]3(C)[C@H](CC[C@@H]4[C@@]5(C)CC[C@H](OC(C)=O)C(C)(C)[C@@H]5CC[C@]43C)[C@@H]12 was run?
Its growth is -94% (active).

With COc1ccc2nc3c(n2c1)C(=O)C(=O)c1ccccc1-3 as the compound, how does the growth read?
Its growth is 68.7%.

Which growth does the source give for COc1ccc(/C=C/C(=O)Nc2ncnc3nc[nH]c23)cc1 here?
The growth was 108%.

COc1ccc(C(=O)c2cc(OC)c(OC)c(OC)c2)cc1OC(=O)C(Cl)(Cl)Cl was tested. Which growth did it give?
The growth was 46.5%.

For N#Cc1c(NC(=O)c2cccs2)[n+]([O-])c2cc(C(F)(F)F)ccc2[n+]1[O-], which growth is on record?
The growth was 123%.

With COc1cc2c(cc1OC)C(Sc1ccc(Cl)cc1)c1c(nc(N)c(C#N)c1N)O2 (stereo not given) as the compound, how does the growth read?
The growth was 66.4%.

For Cn1nc(C(F)(F)F)c(-c2cc(C(F)(F)F)cc(C(F)(F)F)c2)c1-c1ccc(OCc2ccc(Cl)cc2)cc1O, which growth is on record?
Its growth is -26.9% (active).

Which growth does the source give for COc1cc(/C=C/C(=O)/C=C/c2cc3ccc(Cl)cc3n(Cc3ccccc3)c2=O)ccc1O here?
The growth was 69.2%.

How did the growth turn out when Nc1c(C(=O)Nc2cccc3ccccc23)sc2nc3c(cc12)COCC3 was run?
The growth was 54.2%.

How did the growth turn out when COc1ccc(Cc2nc(C#N)c(N3CCN(c4ccc(F)cc4)CC3)o2)cc1 was run?
Its growth is 103%.

How did the growth turn out when CNCc1cccc2c1OCCOCCOCCN(CCN1CCOCC1)S(=O)(=O)c1ccc(cc1)-c1cnc(N)c(n1)C(=O)N2 was run?
The growth was 44.4%.

COC(=O)/C=C1\SC(=Nc2cccc(Cl)c2)N(CCc2c[nH]c3ccccc23)C1=O was tested. Which growth did it give?
The growth was 61.5%.

For C=C(C)[C@@H]1CC[C@]2(C(=O)n3ccnc3)CC[C@]3(C)[C@H](CC[C@@H]4[C@@]5(C)CCCNC(C)(C)[C@@H]5CC[C@]43C)[C@@H]12, which growth is on record?
Its growth is 84%.

COc1ccc(-c2[nH]c3ccccc3c2C=C(C#N)C#N)cc1 was tested. Which growth did it give?
The growth was -7.34% (active).

Which growth does the source give for CCCCc1ccc(N=Nc2ccc(OCC[N+](C)(C)C)cc2)cc1 here?
Its growth is 67.5%.

With Cc1cc(C)n(-c2nc(-c3cccs3)c(C#N)c(=O)[nH]2)n1 as the compound, how does the growth read?
Its growth is 93.8%.

For CC(=O)ON1CCCC(P(=O)(OCOC(=O)C(C)(C)C)OCOC(=O)C(C)(C)C)C1=O (stereo not given), which growth is on record?
Its growth is -8.06% (active).

With Cc1cc(NC(=O)CNc2nc(Oc3ccc(F)cc3)nc(-c3ccc(F)cc3)n2)ccc1Cl as the compound, how does the growth read?
Its growth is 89.3%.

For N#CCNc1ccc(C(=O)O)cc1, which growth is on record?
The growth was 106%.

How did the growth turn out when O=C(/C(=C\c1c(-c2ccccc2)[nH]c2ccccc12)S(=O)(=O)c1ccccc1)c1ccccc1 was run?
The growth was 54.3%.

Which growth does the source give for O=c1[nH]c(-c2cccc(F)c2)cc2cc(F)ccc12 here?
The growth was 21.9%.

For Nc1c(C(=O)Nc2cccc3ccccc23)sc2nc3c(cc12)CCCCCC3, which growth is on record?
The growth was -4.7% (active).

With C/C(=N/Nc1nc2ccccc2n1C)c1ccccn1 as the compound, how does the growth read?
The growth was -29.8% (active).

How did the growth turn out when NS(=O)(=O)c1ccc(N2Cc3cc(Cl)ccc3OC3=C2C(=O)N(CC2CCCCC2)C3=O)cc1 was run?
Its growth is -72.2% (active).

For C[C@H]1[C@H](C)CC[C@]2(C(=O)OCCOCCOCC[P+](c3ccccc3)(c3ccccc3)c3ccccc3)CC[C@]3(C)C(=CC[C@@H]4[C@@]5(C)CC[C@H](OC(=O)C(Cl)Cl)C(C)(C)[C@@H]5CC[C@]43C)[C@H]12, which growth is on record?
The growth was 6.28% (active).

Which growth does the source give for COc1cc2cc(c1Cl)N(C)C(=O)C[C@H](OC(=O)[C@H](C)N(C)C(=O)CCS)C[C@]1(C)O[C@H]1[C@H](C)[C@@H]1C[C@@](O)(NC(=O)O1)[C@H](OC)/C=C/C=C(\C)C2 here?
The growth was -21.9% (active).

For Nc1c(C(=O)Nc2ccccc2)sc2nc3c(cc12)CN(C(=O)OCc1ccccc1)CC3, which growth is on record?
The growth was 44.6%.

COC(=O)c1cncc(C(=O)Nc2ccc(-n3cnc4ccccc43)cc2)c1 was tested. Which growth did it give?
The growth was 88.3%.

With Nc1c(C(=O)c2ccccc2)sc2nc(-c3cc4ccccc4o3)cc(-c3ccc(Cl)cc3)c12 as the compound, how does the growth read?
The growth was 199%.

With COC(=O)/C=C1\SC(=Nc2ccc(F)cc2)N(CCc2c[nH]c3ccccc23)C1=O as the compound, how does the growth read?
The growth was 110%.

With O=C1NC(c2ccc(F)cc2)N=C2C(c3ccccc3)=NOC12 (stereo not given) as the compound, how does the growth read?
The growth was 104%.

For COc1ccccc1N1CCN(CCCOc2ccc(C(=O)/C=C3/C(=O)Nc4ccccc43)cc2)CC1, which growth is on record?
Its growth is 88.6%.

Which growth does the source give for COc1ccc(Sc2[nH]c(C(C)=O)c3ccccc23)cc1 here?
The growth was -0.948% (active).

How did the growth turn out when Cc1nnc(/N=C2\NC(=O)/C(=C/c3ccsc3)S2)s1 was run?
The growth was 87.7%.

How did the growth turn out when Cc1nccc2c3ccc(OCc4cn(-c5ccc(Br)cc5)nn4)cc3n(CC(C)C)c12 was run?
Its growth is 53%.
